aSyn 5UTR act = Activators working through SNCA 5'UTR binding (MLPCN); alpha-synuclein 5'UTR reporter, activators screen; activity score, % (tested at 7.5 µM), hits read low; hit rate 7.1% among 300,000; in the data active = activity score below about -60%
Of the large screens only hits and unclear results are named; the others gave an inactive call. A selection follows.

Brc1ccc(-c2nc3ccccc3s2)s1	aSyn 5UTR act -115
Cc1nc2sc(-c3ccccc3)cc2c(=O)n1-n1cccc1	aSyn 5UTR act -189
COc1ccc(C2=Nn3c(nnc3-c3ccccc3OC)SC2)cc1OC	none
CCOc1ccc(/C(O)=C2/C(=O)C(=O)N(c3nc(C)c(C)s3)C2c2ccco2)cc1 (stereo unspecified)	aSyn 5UTR act -85
O=C(Oc1ccc(-c2ccccc2)cc1)N1CCCCC1	aSyn 5UTR act -169.2
O=C1c2ccccc2C(=O)c2c1ccc1c(=O)n(-c3ccccc3)[nH]c21	aSyn 5UTR act -110
CC(=O)c1cccc(NC(=O)CSc2ccc(-c3ccccn3)nn2)c1	none
O=C(Nc1ccc(-c2cn3c(n2)SCC3)cc1)c1ccc2c(c1)OCO2	aSyn 5UTR act -87
COC(=O)c1sc(-c2ccc(C(C)(C)C)cc2)cc1NC(=O)c1ccccc1C(=O)O	aSyn 5UTR act -67
COc1ccc(-n2c(C)cc(C(=O)CSc3ccc(NC(C)=O)cc3)c2C)cc1	aSyn 5UTR act -89
O=C(Nc1ccccc1[N+](=O)[O-])c1ccc(S(=O)(=O)N2CCCC2)cc1	aSyn 5UTR act -131
Cc1ccc(O)c(NC(=O)CSc2ccc(Cl)cc2)c1	aSyn 5UTR act -177
COc1cccc(NC(=O)Nc2cc(C)ccc2F)c1	aSyn 5UTR act -73
CSCC(=O)N1CCC(n2nccc2NC(=O)c2ccc3c(c2)OCO3)CC1	aSyn 5UTR act -109.8
CN(C)c1ccc(-c2nnn(Cc3ccccc3Br)n2)cc1	aSyn 5UTR act -66
OCc1cn(-c2ccccc2)nc1-c1cc2ccccc2o1	aSyn 5UTR act -178.5
COc1cccc(/C=N/n2cnc3cc(C)c(C)cc32)c1OC	aSyn 5UTR act -97
COc1ccc(NS(=O)(=O)c2cc(C)ccc2C)cc1	aSyn 5UTR act -67.4
COc1cccc(/C=C2\CCc3ccccc3C2=O)c1	aSyn 5UTR act -97
CSc1nnc(NC(=O)CCc2ccccc2)s1	aSyn 5UTR act -65
Clc1ccc(-c2noc(CN3CCCC3)n2)cc1	aSyn 5UTR act -86
O=C(c1ccccc1Sc1c(Cl)cccc1[N+](=O)[O-])N1CCOCC1	aSyn 5UTR act -73.7
CCN/N=C(\Cc1nc2ccccc2[nH]1)c1ccccc1	aSyn 5UTR act -138
O=[N+]([O-])c1cccc(-c2ccc(SCc3ccccn3)nn2)c1	aSyn 5UTR act -97
Cc1cccc2sc(NC(=O)c3ccc(OCC4CCCO4)cc3)nc12 (stereo unspecified)	aSyn 5UTR act -144.4
O=C(CCN1C(=O)/C(=C/c2ccccc2Cl)SC1=S)N1CCCC1	aSyn 5UTR act -115.4
Cc1cc(C(=O)N/N=C/c2c[nH]c3ccccc23)c(C)o1	aSyn 5UTR act -81.0
CN1CCN(Cn2cc(/C=C/C(=O)c3ccccc3)c3ccccc32)CC1	aSyn 5UTR act -312
COC(=O)c1ccc(CSc2nc3ccccc3s2)o1	aSyn 5UTR act -83.2
O=C(NCCc1ccccc1)C(=O)NC1CCCCC1	aSyn 5UTR act -104.9
COc1cccc(N(C(=O)CCl)C(C(=O)NCCc2ccccc2)c2cccs2)c1 (stereo unspecified)	aSyn 5UTR act -112
O=C(N/N=C/c1ccccn1)c1c[nH]c2ccccc12	aSyn 5UTR act -79
COc1ccc(C(O)(CC(C)C)C(CN2CCOCC2)c2ccccc2)cc1 (stereo unspecified)	none
CC(C)c1ccc2[nH]c3c(c2c1)[C@@H]1CCN2C(=O)CCC[C@H](C3)[C@H]12	aSyn 5UTR act -92.6
COC(=O)c1ccc(N=NN2CCCCCC2)cc1	aSyn 5UTR act -134
COc1cc(OC)cc(C(=O)Nc2ccc(-n3cnnn3)c(C)c2)c1	aSyn 5UTR act -93
COc1ccc(/C=C/c2cc(=O)c3cc(Cl)ccc3o2)cc1	aSyn 5UTR act -253.4
COc1ccc(Cl)cc1-c1nc(-c2ccc(NC(=O)c3cccs3)cc2)no1	aSyn 5UTR act -119.9
COc1ccccc1-c1nc(-c2ccc(C)nc2OC)no1	aSyn 5UTR act -113.6
N#CC(c1ccc(Cl)cc1)c1ccc2c(C(F)(F)F)cc(C(F)(F)F)nc2n1 (stereo unspecified)	none
CC(=O)c1ccc(NC(=O)CSc2nccn2CCc2ccccc2)cc1	aSyn 5UTR act -128.2
O=c1[nH]c(/C=C/c2ccccc2[N+](=O)[O-])nc2ccccc12	aSyn 5UTR act -190
O=C(NCCc1c[nH]c2ccccc12)c1ccc(Cl)cc1	aSyn 5UTR act -221
Cc1ccc(NC(=O)c2cncc(Br)c2)nc1	aSyn 5UTR act -89
Cc1nnc(NC(=O)c2csc3c2CCCC3)s1	aSyn 5UTR act -99.5
O=C(Nc1ccc([N+](=O)[O-])cn1)c1ccc2c(c1)OCO2	aSyn 5UTR act -91
O=C(/C=C/c1ccccc1)c1ccc2c3c(cccc13)CC2	aSyn 5UTR act -87
NN/C(=C\[N+](=O)[O-])Nc1ccccc1	aSyn 5UTR act -70
COc1cc(C(=S)N2CCCC2)ccc1OCc1ccccc1	aSyn 5UTR act -66.9
CNc1ncc(C(=O)c2ccccc2)s1	aSyn 5UTR act -66
COc1cccc(OCc2nnc(-c3cccs3)o2)c1	aSyn 5UTR act -141.8
COc1ccc2c(c1)C(C)=CC(C)(C)N2S(=O)(=O)c1ccc(C)cc1	aSyn 5UTR act -62.6
Cc1ccc(Nc2c(-c3ccco3)nc3ccccn23)cc1	aSyn 5UTR act -83
Cc1cc(/C([O-])=C(/C(=S)Nc2ccc(F)cc2)[n+]2ccccc2)c(C)n1-c1ccc(F)cc1	aSyn 5UTR act -121
CCOC(=O)c1ccc(-c2ccc(C=O)o2)cc1	aSyn 5UTR act -146
